About 3,100 (1.6%) of roughly 190,000 compounds were called active. Rule as the data show it: active = fold change above about 3.3; inconclusive = no clear call, values can overlap the other calls; inactive = below that. The full list was thinned out, with actives kept by preference.
assay: NF-kB upregulation, human neuronal cells – cell-based, HTS, primary screen (AID 1239); settings: NF-kB reporter expression, at 12.5 µM, active compounds read high

Row | Structure (SMILES) | fold change
1 | c1ccc(C2=Nc3cccc4cccc(c34)N2)cc1 | 1.21 (inactive)
2 | Cc1nonc1NC(=O)CSc1nc2ccccc2cc1C#N | 1.83 (inactive)
3 | COc1cccc(/C=C/C(=O)Nc2ccc3c(c2)OCCO3)c1 | 6.74 (active)
4 | COC(=O)CSc1nc(C)c2ccc(OC)cc2n1 | 1.13 (inactive)
5 | O=C1Nc2ccccc2C12Nc1ccccc1S2 (stereo not drawn) | 1.44 (inactive)
6 | CC(C)Cc1cc(C(=O)NCCc2ccccc2)no1 | 3.27 (inactive)
7 | O=C(OCC(=O)c1c[nH]c2ccccc12)c1cccc(O)c1 | 5.31 (active)
8 | Cc1ccccc1Nc1scc(-c2ccc(Br)cc2)[n+]1-c1ccccc1C | 0.87 (inactive)
9 | O=C(CCc1ccccc1)Nc1ccc(NC(=O)C2CCCCC2)nc1 | 1.04 (inactive)
10 | CCN(C(=O)c1ccc(Br)cc1)c1ccccc1 | 1.19 (inactive)
11 | COc1cccc(OC)c1C(=O)Nc1ccc(N2CCCCC2)cc1 | 0.92 (inactive)
12 | CCN(CC)P(=O)(Nc1ccc(SC(F)F)cc1)c1ccc(N(C)C)cc1NC(=O)c1ccco1 (stereo not drawn) | 0.57 (inactive)
13 | CCOc1ccc2nc(NCCNS(=O)(=O)c3ccccc3)c(C#N)cc2c1 | 1.4 (inactive)
14 | CC(C)Cc1cc(C(=O)Nc2cc(Br)ccc2O)no1 | 6.03 (active)
15 | COC(=O)c1ccc(COC(=O)c2cnccn2)cc1 | 1.22 (inactive)
16 | Cc1cc(NS(=O)(=O)c2ccc(NC(=O)c3cccc(OC(F)F)c3)cc2)nc(C)n1 | 1.45 (inactive)
17 | Cc1ccc(S(=O)(=O)N(NC2=NS(=O)(=O)c3ccccc32)C(=O)c2ccccc2)cc1 | 1.06 (inactive)
18 | O=C(Oc1cccc(NC2=NS(=O)(=O)c3ccccc32)c1)c1ccncc1 | 1.14 (inactive)
19 | CCOc1cc(NC(=S)NCCCN(C)C)c(OCC)cc1NC(=O)C1CC1 | 0.96 (inactive)
20 | CN(C)c1ccnc2sc(C(=O)c3ccccc3)c(N)c12 | 3.79 (active)
21 | COc1ccc(Nc2ncc(F)c(N3CCOCC3)n2)cc1 | 3.96 (active)
22 | COc1ccc(-c2nn(-c3ccccc3)cc2CN2CCCO2)c(F)c1 | 1.16 (inactive)
23 | CCOC(=O)Cc1csc(NC(=O)COc2ccc3c(C)cc(=O)oc3c2)n1 | 0.61 (inactive)
24 | CCC(=O)Oc1cccc(C(=O)Nc2ccc(-c3nnc(-c4ccco4)o3)cc2)c1 | 0.99 (inactive)
25 | O=C(c1ccccc1)N1CCN(C(=O)N2CCCCC2)CC1 | 1.3 (inactive)
26 | CCc1c(C)sc(NC(=O)/C=C/c2ccc3c(c2)OCO3)c1C(=O)OC | 1.05 (inactive)

Row | Structure (SMILES) | fold change
27 | COc1ccc(C(=O)NC(=S)Nc2ccc(N3CCCC3)cc2)cc1OC | 0.99 (inactive)
28 | CSc1nc2c(c(=O)[nH]1)C(c1cccc(Cl)c1Cl)CC(=O)N2 (stereo not drawn) | 1.18 (inactive)
29 | O=C(NC1CCCC1)c1ccc(Br)s1 | 1.12 (inactive)
30 | CC(=O)Nc1ccc(/C=N/NC(=O)c2cccs2)cc1 | 3.48 (active)
31 | COc1ccc(N2C(=O)/C(=C\c3ccco3)N=C2SCC(N)=O)cc1Cl | 1.3 (inactive)
32 | Cc1cccc(NC(=O)c2cc([N+](=O)[O-])ccc2N2CCN(C)CC2)c1 | 0.95 (inactive)
33 | NS(=O)(=O)c1cc(C(=O)NCCOc2ccccc2)c(Cl)cc1Cl | 0.66 (inactive)
34 | COc1ccc(-c2nc3cc([N+](=O)[O-])ccc3o2)cc1OC | 1.48 (inactive)
35 | O=c1c2c(nc3n1CCCCC3)sc1c(O)cccc12 | 4.86 (active)
36 | O=c1oc(/C=C/c2ccccc2)nc2ccccc12 | 4.63 (active)
37 | O=C(O)CCCCc1nc2ccccc2s1 | 1.24 (inactive)
38 | CC(C)CCN1CCN(Cc2ccc(C(F)(F)F)cc2)CC1CCO (stereo not drawn) | 0.9 (inactive)
39 | Cc1ccc2cc3cc(C(=O)N4CCCCCC4)oc3nc2c1 | 4.26 (active)
40 | C=CCn1c(-c2sc(-c3ccccc3)nc2C)n[nH]c1=S | 1.29 (inactive)
41 | O=[N+]([O-])c1cc(Br)c(O)c(/C=N/Nc2nc3ccccc3s2)c1 | 0.65 (inactive)
42 | CCOc1cnc(C(=O)NNC(=O)c2ccccc2Br)o1 | 1.13 (inactive)
43 | COc1ccc(C(=O)Nc2ccc3c(c2)OCO3)cc1OC | 2.06 (inactive)
44 | O=C(O)Cc1sc(-c2ccc(C(=O)O)cc2)nc1-c1ccccc1 | 1.21 (inactive)
45 | O=C1C2C3C=CC(C3)C2C(=O)N1c1ccc(-c2nc3ccccc3c(=O)o2)cc1 (stereo not drawn) | 1.08 (inactive)
46 | Cc1ccc(C(=O)NCCNC(=O)c2ccccc2)cc1 | 1.15 (inactive)
47 | COc1ccc(NC(=O)c2ccc(C#CC(C)(C)O)cc2)cc1 | 1.35 (inactive)
48 | COc1ccc(-c2cc(C(=O)NCCCn3ccnc3)no2)cc1 | 1.83 (inactive)
49 | CSc1ccc(CN(C)CC(=O)NCc2ccc(F)cc2)cc1 | 1.02 (inactive)
50 | O=C(O)c1ccc(NC(=O)c2cn(-c3ccccc3)nc2-c2ccc(Cl)cc2)cc1 | 1.11 (inactive)
51 | COc1ccc(C(=O)Nc2ccc(S(=O)(=O)NC(C)C)cc2)cc1 | 1.12 (inactive)
52 | Cc1csc(NC(=S)Nc2cccc(Cl)c2)n1 | 3.32 (active)

Row | Structure (SMILES) | fold change
53 | CC1(C)CC(=O)CC2(C1)NCC(c1ccccc1Cl)c1c2[nH]c2ccccc12 (stereo not drawn) | 0.75 (inactive)
54 | O=C(O)/C=C/c1cn(Cc2ccccc2)nc1-c1cccs1 | 1.06 (inactive)
55 | NS(=O)(=O)c1ccc(NC(=O)COC(=O)c2ccc(Cl)nc2)cc1 | 0.87 (inactive)
56 | N#CCC(=O)N/N=C/c1ccc(SCC(=O)Nc2ccccc2)o1 | 1.28 (inactive)
57 | CN1CCCC(OC(=O)COc2ccc(Br)cc2)C1 (stereo not drawn) | 1.11 (inactive)
58 | c1ccc2[nH]c(-c3nc4ccccc4[nH]3)nc2c1 | 2.17 (inactive)
59 | COC(=O)C(C)NC(=O)COc1ccc2ccccc2c1 (stereo not drawn) | 1.1 (inactive)
60 | Cc1nnc(SC(C(=O)Nc2cc(Cl)cc(Cl)c2)c2ccccc2)[nH]c1=O (stereo not drawn) | 1.02 (inactive)
61 | CCOC(=O)Cn1nnnc1C | 0.94 (inactive)
62 | Clc1ccc2nc(CSc3ccccc3)cn2c1 | 3.83 (active)
63 | CCOC(=O)CCCNC(=O)COC(=O)/C=C/c1ccc2c(c1)OCO2 | 1.06 (inactive)
64 | O=C(c1cc(-c2ccccc2O)on1)N1CCCC1 | 2.02 (inactive)
65 | CCn1nc(C)c(CN2CCN(Cc3ccc(OC)c(C)c3C)C(CCO)C2)c1C (stereo not drawn) | 1.19 (inactive)
66 | CCC(C)(NC(=O)c1ccccn1)C(=O)NC1CCCCC1 (stereo not drawn) | 1.15 (inactive)
67 | Cn1cc(/C=C/c2nc3ccccc3c(=O)n2-c2cccc([N+](=O)[O-])c2)c2ccccc21 | 1.02 (inactive)
68 | COCCSc1nnc(NC(=O)c2cc(OC)c(OC)cc2[N+](=O)[O-])s1 | 1.11 (inactive)
69 | O=C(c1ccc2ccccc2n1)N1CCN(c2ccccc2Cl)CC1 | 2.01 (inactive)
70 | COc1ccc(C2=Nc3cc(C)ccc3OC2)cc1 | 6.75 (active)
71 | O=C(O)c1ccc(N=NN2CCOCC2)cc1 | 1.3 (inactive)
72 | CCOc1ncccc1C(=O)OCc1cn2cc(Cl)ccc2n1 | 1.18 (inactive)
73 | Cc1ccc(OCC(=O)NC(C)c2ccccc2)c([N+](=O)[O-])n1 (stereo not drawn) | 1.1 (inactive)
74 | CCCOc1ccccc1C1CC(=O)Nc2cc3c(cc21)OCO3 (stereo not drawn) | 3.71 (active)
75 | O=C(OCC(=O)c1cccs1)c1ccc([N+](=O)[O-])o1 | 0.88 (inactive)
76 | CCn1cc(CN2CCCC(CNS(=O)(=O)Cc3ccccc3)C2)cn1 (stereo not drawn) | 0.89 (inactive)
77 | COc1cc(C(=O)OCc2ccc([N+](=O)[O-])cc2)cc(OC)c1OC | 1.05 (inactive)
78 | COc1ccc(C2CC(c3cccs3)=NN2c2ccccc2)cc1 (stereo not drawn) | 1.15 (inactive)

Row | Structure (SMILES) | fold change
79 | COC(=O)c1sc2[nH]c(=S)n(N)c(=O)c2c1C | 1.19 (inactive)
80 | O=C(Nc1nc2ccc(S(=O)(=O)N3CCCC3)cc2s1)C1CCCO1 (stereo not drawn) | 0.92 (inactive)
81 | Cc1ccc(-c2nc3ccccc3[nH]2)cc1N | 6.83 (active)
82 | Cc1c(NC(=O)CSc2nnnn2-c2ccc(C(=O)O)cc2)c(=O)n(-c2ccccc2)n1C | 1.04 (inactive)
83 | CN1CCN(CC(=O)Nc2cccc([N+](=O)[O-])c2)CC1 | 1.37 (inactive)
84 | CCOC(=O)/C(=N\Nc1ccccc1Cl)N(C)C1CCS(=O)(=O)C1 (stereo not drawn) | 0.99 (inactive)
85 | CC(NC(=O)Nc1ccc2c(c1)OCO2)c1ccncc1 (stereo not drawn) | 1.61 (inactive)
86 | Cc1cc(NC(=O)Nc2ccccc2[N+](=O)[O-])no1 | 1.12 (inactive)
87 | CCOc1ccc2cc(C#N)c(SCC(=O)OC)nc2c1 | 5.87 (active)
88 | COc1ccc(-c2[nH]ncc2CN(C)Cc2cc(C)[nH]n2)c(F)c1 | 0.97 (inactive)
89 | CC(=O)c1sc(NC(=O)c2ccc(C)cc2)nc1C | 3.36 (active)
90 | COc1ccccc1N1CCN(C(=O)c2cc(-c3ccc(Br)cc3)on2)CC1 | 1.31 (inactive)
91 | Clc1ccc(-c2nnc(SCc3nc4ccccc4s3)o2)cc1 | 1.18 (inactive)
92 | Fc1ccccc1/C=C1\CCCC2=C1Nc1ncnn1C2c1ccccc1F (stereo not drawn) | 4.05 (active)
93 | CCN(CC(=O)NCCc1ccccc1)S(=O)(=O)c1ccccc1 | 1.36 (inactive)
94 | CN(NC(=O)c1ccccc1F)c1nc(C(F)(F)F)nc2ccccc12 | 1.67 (inactive)
95 | COc1ccc(C(=O)Nc2ccc(F)cc2F)cc1 | 3.39 (active)
96 | Cc1cc(C)n(CCNCc2c(C(=O)N3C[C@@H](C)O[C@@H](C)C3)nc3ccc(Cl)cn23)n1 | 0.98 (inactive)
97 | CC(NCc1nc2ccccc2n1C)C12CC3CC(CC(C3)C1)C2 (stereo not drawn) | 0.85 (inactive)
98 | c1ccc2sc(NN=C3CCCC3)nc2c1 | 8.8 (active)
99 | COc1cccc(/C=C/c2ccc3ccccc3n2)c1OC(C)=O | 3.13 (inactive)
100 | O=C(NCCC1=CCCCC1)c1ccc(Cl)c([N+](=O)[O-])c1 | 1.68 (inactive)
101 | O=C(Nc1ccc(NC(=O)c2cccs2)cn1)c1ccco1 | 4.48 (active)
102 | COc1ccc(C)cc1NC(=O)CSc1ccc(Cl)cc1 | 1.29 (inactive)
103 | CCN(CC)C(=O)C(=O)c1cn(CC(=O)NCc2ccc3c(c2)OCO3)c2ccccc12 | 1.39 (inactive)

From PubChem BioAssay AID1239 (SRMLSC, 2008)
